About 79,000 compounds went through this panel and 15% of them were active in at least one assay; those are over-represented in the sample as a whole. Values without a mark were called inactive. The source made the active and inactive calls. Rule as the data show it: active = growth inhibition above about 70%; inactive = the rest.
Test: NCI Yeast Anticancer Drug Screen. Data for the CLN2oe strain (AID 163);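 also: 0% = growth of vehicle-only control cultures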
Settings: S. cerevisiae CLN2oe strain, hits give high values
Procedure: Growth inhibition of yeast strains with defined genetic alterations is measured as a screen for potential anti-cancer activity. Selected strains with alterations in DNA damage repair or cell cycle control were exposed to compounds and growth inhibition was measured relative to vehicle treated controls. The strain used in this assay is CLN2oe

SMILES: COC(=O)C(=O)CC(=O)c1cccc(OC)c1
- growth inhibition (at 1.2 µM): -6%
- growth inhibition (at 3.7 µM): -3%
- growth inhibition (at 11.0 µM): -1%
- growth inhibition (at 33.0 µM): 1%
- growth inhibition (at 100.0 µM): 10%

SMILES: O=C1C(=O)N(c2ccccc2)[C@@]2(c3ccccc3)C(=Nc3ccccc3)OC(c3ccccc3)=C12
- growth inhibition (at 1.2 µM): 2%
- growth inhibition (at 3.7 µM): 0%
- growth inhibition (at 11.0 µM): 1%
- growth inhibition (at 33.0 µM): 9%
- growth inhibition (at 100.0 µM): 47%

SMILES: O=[N+]([O-])c1ccc(C(c2c[nH]c3ccccc23)c2c[nH]c3ccccc23)cc1
- growth inhibition (at 1.2 µM): 40%
- growth inhibition (at 3.7 µM): 98% (active)
- growth inhibition (at 11.0 µM): 96% (active)
- growth inhibition (at 33.0 µM): 92% (active)
- growth inhibition (at 100.0 µM): 86% (active)

SMILES: CC1=CC(C)(C)SC(SSSC2=NC(C)=CC(C)(C)S2)=N1
- growth inhibition (at 1.2 µM): -10%
- growth inhibition (at 3.7 µM): -17%
- growth inhibition (at 11.0 µM): -14%
- growth inhibition (at 33.0 µM): -13%
- growth inhibition (at 100.0 µM): 13%

SMILES: COC1=CCC23C(=O)C=CC(=O)C2(C1)C(=O)c1ccccc1C3=O (stereo not given)
- growth inhibition (at 1.2 µM): 17%
- growth inhibition (at 3.7 µM): 8%
- growth inhibition (at 11.0 µM): 18%
- growth inhibition (at 33.0 µM): 38%
- growth inhibition (at 100.0 µM): 92% (active)

SMILES: C[N+](C)([O-])CCCNc1c2ccccc2nc2cccc([N+](=O)[O-])c12
- growth inhibition (at 1.2 µM): -2%
- growth inhibition (at 3.7 µM): -1%
- growth inhibition (at 11.0 µM): 33%
- growth inhibition (at 33.0 µM): 82% (active)
- growth inhibition (at 100.0 µM): 93% (active)

SMILES: CCCCOc1ccc2nc(C)cc(N=[N+]=[N-])c2c1
- growth inhibition (at 1.2 µM): 7%
- growth inhibition (at 3.7 µM): 6%
- growth inhibition (at 11.0 µM): 12%
- growth inhibition (at 33.0 µM): 28%
- growth inhibition (at 100.0 µM): 64%

SMILES: O=C1Nc2ccc(Br)cc2C1=Nc1cccnc1
- growth inhibition (at 1.2 µM): -5%
- growth inhibition (at 3.7 µM): 3%
- growth inhibition (at 11.0 µM): -18%
- growth inhibition (at 33.0 µM): -8%
- growth inhibition (at 100.0 µM): 1%

Source: PubChem BioAssay (NCI)
